Assay outcomes deposited in PubChem BioAssay by several laboratories.
Smad3 FoxH1 inh: Smad3/FoxH1 peptide binding inhibitors, primary screen, biochemical, TR-FRET | Mothers against decapentaplegic homolog 3 (Homo sapiens), P84022 | TR-FRET Smad3/Dy647-FoxH1 peptide binding, europium anti-His | inhibition, % at 25 µM | 88,000 compounds, 0.29% hits;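 active = compounds that reduce the energy-transfer binding signal between the protein and its labelled peptide by more than half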;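 also: 0% = Smad3 plus labelled peptide maximal FRET and 100% = peptide-only background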
Target sequence (P84022 whole entry, looked up): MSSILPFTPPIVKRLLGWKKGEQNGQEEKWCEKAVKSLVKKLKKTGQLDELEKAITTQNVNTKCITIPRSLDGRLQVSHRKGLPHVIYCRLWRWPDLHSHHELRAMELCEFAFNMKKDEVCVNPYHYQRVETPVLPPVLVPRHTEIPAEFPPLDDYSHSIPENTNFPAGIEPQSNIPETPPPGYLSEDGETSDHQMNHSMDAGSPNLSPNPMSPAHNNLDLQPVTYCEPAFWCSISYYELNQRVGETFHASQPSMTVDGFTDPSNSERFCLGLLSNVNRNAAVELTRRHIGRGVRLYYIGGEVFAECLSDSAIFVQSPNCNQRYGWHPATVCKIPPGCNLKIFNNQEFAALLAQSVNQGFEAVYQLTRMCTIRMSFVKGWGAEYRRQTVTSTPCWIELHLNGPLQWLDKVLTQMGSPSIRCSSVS
HUVEC tox IL1B: cytotoxicity in IL-1B stimulated HUVEC, primary screen, cytotoxicity control for IL-1B NFkB translocation project, imaging, Hoechst nuclear count, IL-1B stimulus | HUVEC cell count loss | cell count reduction, % at 2 µM | 94,000 compounds, 0.41% hits | AID 845, 2007;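 active = cell count reduction more than 3 SD above the screen-wide mean, cut at about 70% in these data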;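 also: normalized per plate to untreated control cells as the no-loss baseline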
IL1B NFkB pot: enhancers of NFkB p65 translocation in HUVEC – imaging, IL-1B stimulus, high-content imaging, primary screen; HUVEC IL-1B NFkB p65 nuclear translocation imaging; activation, % at 2 µM; 94,000 compounds, 0.3% hits; AID 819, 2007;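 active = activation above 40%, about the mean plus 3 SD, also judged a hit on visual image review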;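 also: percent activation is computed from the nuclear over cytoplasmic p65 intensity ratio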
IL1B NFkB inh: inhibitors of IL-1B driven NFkB p65 nuclear import, primary screen, imaging, HUVEC, IL-1B stimulus, high-content imaging; HUVEC IL-1B NFkB p65 nuclear translocation imaging; inhibition, % at 2 µM; 94,000 compounds, 0.43% hits;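 active = inhibition above about 30% together with a positive call from visual inspection of the well image, limit read from the data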;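 also: nuclear over cytoplasmic p65 intensity ratio measured by imaging; 0% = IL-1B stimulated DMSO wells and 100% = unstimulated DMSO wells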
The depositor's hits bear a star; x = not tested or not shown; ! = not active in a repeat. The list is not random: actives were taken first. Their share in the collection is about 1.2%.

SMILES	Smad3 FoxH1 inh	HUVEC tox IL1B	IL1B NFkB pot	IL1B NFkB inh
O=C1c2ccccc2C(=O)c2c1cccc2N1CCOCC1	x	-15.9	12.2	-12.2
CCOC(=O)c1c(NC(=O)COC)sc(C)c1C	0.5	-25.1	49.3*	-49.3
CC1(C)C=C(c2ccc(O)cc2)CC(C)(C)N1	-8.8	-44.1	-45.3	45.3*
CCOC(=O)c1c(NC(=O)COC)sc(C(C)=O)c1C	16.3	-22.6	0.1	-0.1
Cc1ccc(C(C)C)c(OCCNS(C)(=O)=O)c1	-10.4	84.2*	-10.2	10.2
CCC1C(=O)Nc2nc(-c3ccccc3)c(-c3ccccc3)n2N=C1C (stereo not drawn)	0.6	13.2	119.9*	-119.9
O=C(NC1(C(F)(F)F)C(=O)Nc2c1c(=O)[nH]c(=O)n2Cc1ccccc1)c1ccc(Cl)cc1 (stereo not drawn)	2.0	-14.3	-31.9	31.9*
C[C@H]1CN(CCO)CCN1c1ccccc1	7.3	x	x	x
CC(C)(C)NC(=O)C(c1cccs1)N(CC1CCCO1)C(=O)Cn1nnc(-c2cccs2)n1 (stereo not drawn)	10.6	-8.2	47.6*	-47.6
O=C(NC1(C(F)(F)F)C(=O)Nc2c1c(=O)[nH]c(=O)n2Cc1ccccc1)c1ccc(Cl)cc1Cl (stereo not drawn)	11.7	-1.3	-6.9	6.9
COc1ccc2nc(C)cc(SCC(=O)O)c2c1	7.4	18.1	-1.2	40.5*!
N#C/C(=C\c1cccs1)C(=O)NCC1CCCO1 (stereo not drawn)	x	-2.2	1.5	-1.5
O=C1[C@@H]2[C@H](C(=O)N1CN1CCSCC1)[C@H]1[C@@H]3C=C[C@@H]([C@@H]4C(=O)N(CN5CCSCC5)C(=O)[C@@H]34)[C@@H]21	-3.4	x	x	x
COc1ccccc1NC(=O)N1CCN(c2ccccc2F)CC1	-0.4	2.1	-4.0	4.0
N=C(N)S[C@@H]1c2ccccc2-c2cc([N+](=O)[O-])ccc21	68.7*	x	x	x
C[C@@]12CC[C@@H]3[C@H](CCC4=CC(=O)CC[C@]43C)[C@H]1CC[C@H]2C(=O)Cn1cnc2c(=S)nc[nH]c21	11.9	x	x	x
Cc1ccc(C)c(C(=O)Cn2ncc(Cl)c(Cl)c2=O)c1	-27.7	15.3	-43.3	43.3*
Cn1cc([N+](=O)[O-])c(C(=O)Nc2nc(-c3ccc(Cl)cc3)cs2)n1	x	-9.6	-77.3	77.3*
Cc1cc(C)cc(OCC(=O)Nc2ccc(F)cc2)c1	-0.5	84.5*	-3.6	3.6
OC[C@@H]1O[C@H](N2CCN([C@@H]3O[C@H](CO)[C@@H](O)[C@H](O)[C@H]3O)CC2)[C@@H](O)[C@H](O)[C@H]1O	31.8	x	x	x
CCCN(CCC)CCNc1c(NC2CCN(C(=O)OCC)CC2)c(=O)c1=O	-1.6	3.6	10.6	-10.6
C[n+]1cccc(/C=C/c2ccc3cccc(O)c3n2)c1	39.9	x	x	x
CCCc1oc(C(=O)O)cc1CN1CCOCC1	x	14.5	-32.1	32.1*
COc1ccc(C2CC(c3cccs3)=Nc3ccccc3S2)cc1 (stereo not drawn)	3.2	9.2	42.9*	-42.9
CCCCC(=O)Nc1sc2c(c1C(=O)OCC)CCC(C=O)=C2Cl	x	59.6	-88.4	88.4*
SMILES	Smad3 FoxH1 inh	HUVEC tox IL1B	IL1B NFkB pot	IL1B NFkB inh
CC1=Nn2c(nc(-c3ccccc3)c2-c2ccccc2)N(CC(N)=O)C(=O)C1	16.4	-2.0	20.7	-20.7
O=C(O)CC12C[C@@H]3C[C@@H](CC(O)(C3)C1)C2	1.6	x	x	x
NC(=O)CSc1nnc(Cc2csc(Nc3ccccc3)n2)n1Cc1ccccc1	86.3*	29.9	5.1	-5.1
O=C(OCn1ncc(Cl)c(Cl)c1=O)c1ccc(C(F)(F)F)cc1	x	2.2	-41.0	41.0*
O=C(CC(=O)c1cc(Cl)ccc1O)c1ccccc1	20.3	89.1*	11.4	-11.4
Nc1nc2c(c(=O)[nH]1)CN(c1ccc(S(N)(=O)=O)cc1)CN2	24.0	x	x	x
Cc1ccc2c(C)ccc(O)c2n1	0.9	76.1*	-1.1	1.1
C/C(N)=C(/C#N)C(=O)COC(=O)c1cc(S(=O)(=O)N2CCCCC2)ccc1C	-11.3	-3.0	2.5	-2.5
COc1ccc(-c2nc(CN3CCC(C(=O)NC(C)C)CC3)c(C)o2)cc1OC	1.4	x	x	x
O=C(Nc1ccc(S(=O)(=O)N2CCCC2)cc1)c1cccnc1	x	2.9	-6.1	6.1
COC(=O)c1ccc2c(=O)n(CCCCCC(=O)NCc3ccc4c(c3)OCO4)c(=O)[nH]c2c1	2.1	89.8*	-24.7	24.7
Cc1nc(S(=O)(=O)N(C)Cc2ccccc2)c(C#N)c(C)c1Cl	10.9	-7.5	-31.1	31.1*
O=C1C(N2CCOCC2)=C(n2nnc3ccccc32)C(=O)c2ccccc21	52.3*	-0.9	6.9	-6.9
CCCC(=O)C1=C(O)C(C(=O)OC)C(C)(C)CC1=NC(C)(C)C (stereo not drawn)	-5.9	7.8	-45.0	45.0*
CCN(CC)C(=O)COc1cc(C)cc2oc(=O)cc(-c3ccccc3)c12	3.0	4.7	-33.0	33.0*
O=C1c2ccccc2C(O)(Cc2ccccc2)N1C1CCCCC1 (stereo not drawn)	14.5	92.1*	-36.8	36.8*
CN(C)S(=O)(=O)N1CCN(S(=O)(=O)N(C)C)CC1	-3.5	3.2	14.2	-14.2
Cn1c(=O)c2c(nc(NCc3ccc4c(c3)OCO4)n2Cc2ccccc2)n(C)c1=O	10.9	0.5	-2.3	2.3
O=C(CCNS(=O)(=O)c1cccs1)N1CCc2ccccc2C1	-5.1	-3.5	-98.9	98.9*
O=C1CC(c2ccc(F)cc2)Cc2nc(NCC3CCCO3)ncc21 (stereo not drawn)	1.7	-8.0	-47.9	47.9*
COc1cc(S(=O)(=O)NCc2ccccn2)c(OC)cc1Cl	7.7	-4.2	9.1	-9.1
Cc1cc(C)c(S(=O)(=O)Nc2ccc3c4c(cccc24)CC3)c(C)c1	x	59.4	-41.9	41.9*
COC(=O)c1ccc2c(=O)n(CCCCCC(=O)NCc3ccccc3)c(=O)[nH]c2c1	2.3	-35.0	14.2	-14.2
O=C(O)C/C=C/CC(=O)O	-7.0	x	x	x
N=C(N)SCc1ccc(Cl)cc1Cl (tested in a mixture with another compound)	3.1	x	x	x
SMILES	Smad3 FoxH1 inh	HUVEC tox IL1B	IL1B NFkB pot	IL1B NFkB inh
NC(N)=NC[C@H](N)C(=O)O	-2.7	x	x	x
COc1cc(C=O)ccc1OCCOCCOc1ccc(Cl)cc1	x	-13.6	15.9	-17.4
O=C(O)[C@@H]1[C@H]2C[C@H]([C@@H](Br)[C@H]2N2C(=O)CCC2=O)[C@@H]1C(=O)O	11.8	x	x	x
CC(C)Oc1ccc(N2CC(C(=O)OCC(=O)NCc3ccccc3)CC2=O)cc1 (stereo not drawn)	x	-25.4	5.6	-5.6
Cc1ccc(C(=O)Nc2ccc(O)cc2C(=O)O)cc1C	7.6	8.2	119.0*	-119.0
O=C(O)/C(Cc1ccnc2ccccc12)=N\O	-13.7	x	x	x
Cn1c(=O)c2[nH]c(CCC(=O)O)nc2n(C)c1=O	-1.4	x	x	x
c1ccc2c[n+](Cc3ccnc4ccccc34)ccc2c1	101.1*	x	x	x
